# aSyn UTR act – Activators working through SNCA 5'UTR binding (MLPCN); AID 1814; activity score, % (tested at 7.5 µM), hits read low; alpha-synuclein 5'UTR reporter, activators screen; hit rate 7.1% among 300,000; in the data active = activity score below about -60%
# * hit, by the source's call. Only a sample is shown.
SMILES,aSyn UTR act
Cc1cc(NC(=O)CSc2cn(CCNC(=O)c3ccc(Cl)cc3)c3ccccc23)no1,-90*
Cc1ccc(NC(=O)Nc2cnccn2)cc1Cl,-74*
C=CCN=C(NC#N)SCC(=O)c1cccc(OC)c1,-104*
CCc1ccc(C(=O)Cn2ccsc2=N)cc1,-102*
C(=N\N1CCN(Cc2ccccc2)CC1)/c1ccccc1,-64*
Nc1c(C(=O)Nc2ccccc2)sc2nc(-c3ccco3)ccc12,-176*
O=C(O)c1ccc2c(=O)n3c(nc2c1)/C(=C/c1ccc(F)cc1)CC3,-73*
COc1cc(OC)cc(C(=O)Nc2nc3ccccc3[nH]2)c1,-189*
Cc1ccc(C(=O)NC(=S)Nc2cccnc2Cl)cc1,-138*
Nc1ccn([C@@H]2O[C@H](CO)[C@@H](O)[C@@H]2O)c(=O)n1,81
CCOC(=O)Nc1nnc(/C=C/c2ccc(OC)cc2)s1,-94*
COc1ccc(C(=O)NNC(=S)Nc2ccccc2)cc1,-207*
COc1ccc(O)c(C(=O)c2cnn(-c3ccc(Cl)cc3)c2)c1,-75*
CCOc1ccc(-n2c(SCc3ccc([N+](=O)[O-])cc3)nnc2-c2ccccc2)cc1,56
COC(=O)c1sc(NC(=S)NC(=O)c2cccc(Br)c2)nc1C,-104*
CCc1ccc2[nH]c(C(=O)Nc3ccc(Br)c(C)n3)cc2c1,-146*
O=C(NNc1nc(-c2ccc(Cl)cc2)cs1)c1ccco1,-73*
O=C(Nc1nc(-c2ccccc2)cs1)c1ccc(Br)o1,-79*
Cc1cccnc1NC(=O)/C=C/c1ccc2c(c1)OCO2,-151*
C/C(N)=C(/C#N)C(=O)COC(=O)c1cc(C)n(-c2ccc(F)cc2)c1C,-109*
COc1ccc(-c2csc(Nc3ncccc3C)n2)cc1,-118*
Nc1nc(COc2ccccc2C=O)nc(Nc2ccccc2)n1,-119*
Cc1cc(N2CCOCC2)n2ncc(-c3ccccc3Cl)c2n1,-160*
O=C(/C=C/c1ccccc1)NC(=S)NNC(=O)c1cnccn1,87
COc1ccc(C(=O)NC(=S)NC(C)C)cc1Br,-70*
SMILES,aSyn UTR act
CCC(=O)Nc1cccc(NC(=S)NC(=O)c2cccs2)c1,-161*
COC(=O)c1ccc(N2C(=O)CC(SCCN)C2=O)cc1 (stereo not given),-84*
C/C(=N\Nc1ccc(C)c(Cl)c1)c1ccncc1,-77*
COc1cccc(-c2nnc(-c3ccc(C(F)(F)F)cc3)o2)c1,-145*
CCCc1cc(C(=O)Nc2cc(Br)ccc2O)no1,-145*
COc1ccc(-c2cn3c(C)c(C(=O)Nc4cccc(C)n4)sc3n2)cc1,-97*
CC(C)NC(=O)CCc1nnc(Cc2cccc(C(F)(F)F)c2)o1,-95*
O=C(Nc1ccccc1)N1CCC(c2ccccc2)C1 (stereo not given),-141*
Oc1ccc(-c2nccc(-c3ccc(F)cc3)n2)cc1,-144*
N/C(=N\N=C\c1cccc(O)c1)c1nonc1N,-106*
Cc1c(Cl)cccc1N/C(SCC(=O)N1CCCCCC1)=C(/C#N)c1nc2ccccc2s1,-66*
CCc1ccccc1NC(=O)c1cccc(NC(=O)/C=C/c2ccco2)c1,-100*
CCNc1ccc(Br)cc(C(=O)/C=C/c2ccccc2Cl)c1=O,-68*
CC1CC1c1ccc(/C=C(\C#N)C(=O)Nc2cccc(Cl)c2Cl)o1 (stereo not given),-111*
Brc1ccc2ncnc(NCc3ccco3)c2c1,-64*
C(=C\c1ccccc1)/C=N/N1CCN(c2ccccn2)CC1,-153*
COc1ccc(-c2cc(-c3cc(OC)ccc3O)[nH]n2)cc1,-199*
Cc1ccc(/C=N/Nc2ccc(C(=O)O)cc2)s1,76
CCC(CC)c1nnc(NC(=O)c2ccc3ccccc3n2)s1,-86*
O=C(/C=C/c1cccc([N+](=O)[O-])c1)c1ccc([N+](=O)[O-])o1,71
CCc1ccc(CNc2ccc3c(c2)ncn3CC)cc1,-177*
COCCNC(=O)/C(C#N)=C/c1cc(C)n(-c2ccc(C)cc2)c1C,-133*
Cc1ccc(C(=O)NCCc2nnc(SCC(=O)Nc3nc(-c4ccccc4)cs3)n2C)cc1,-65*
CN(C)CCNC(=O)c1csc(Nc2cccc3ccccc23)n1,57
COc1ccc2nc(NC(=O)CSc3nnnn3C)sc2c1,-122*
SMILES,aSyn UTR act
O=C(O)CC/C(=N/NC(=O)c1cccs1)c1ccccc1,-167*
O=C(Nc1ccccc1)c1ccccc1O,-151*
Cn1c(-c2ccc(F)cc2)cnc1SCC(=O)Nc1ccccc1N1CCOCC1,-193*
C/C(=N\NC(=O)c1c(Cl)c(C)nn1C)c1cccc(NC(=O)COc2ccc(Cl)cc2)c1,-100*
CC(=O)N1N=C(c2ccc(C)cc2)OC1c1ccc(C(C)C)cc1 (stereo not given),-182*
COc1cccc(C(=O)Nc2ccc(NC(=O)C3CC3)cn2)c1,-157*
Cc1c(CC(=O)NC(C)C)c(=O)oc2cc3c(cc12)CCC(C)(C)O3,-78*
CCOC(=O)c1c(C)[nH]c(C(=O)CSc2nccc(C)n2)c1C,-129*
N#Cc1nc(-c2ccc(OCc3ccccc3Cl)cc2)oc1NCCCn1ccnc1,-65*
COc1ccc(C(=O)Cn2cnc3ccccc3c2=O)cc1,-146*
CCOC(=O)c1cccc(OS(=O)(=O)Cc2ccccc2)c1,-63*
Fc1ccc(F)c(NC(=S)NCCc2ccccc2)c1,-93*
N/C(=N\OC(=O)c1ccc(Br)cc1)c1cccc([N+](=O)[O-])c1,-179*
Cc1ccc2nc(/C=C/c3cccc(F)c3)ccc2c1,-172*
CCOC(=O)COn1c(=O)c(-c2cc3ccccc3o2)[n+]([O-])c2ccccc21,-114*
Oc1ccc(Br)cc1-c1ccnn1-c1ccccc1,-114*
CCNc1nc(-c2ccc(OC(F)F)cc2)c(C)s1,-72*
O=C1/C(=C/c2ccccc2[N+](=O)[O-])COc2ccccc21,-114*
CN1CCN(c2nc(-c3ccc(Cl)s3)cs2)CC1,-84*
CNC(=O)c1c(Br)cnn1-c1ccc(C)cc1,-158*
CCS(=O)(=O)Nc1cc(-c2nc3cccnc3s2)ccc1C,-123*
Cc1cc(NC(=O)c2cccnc2)ccc1Br,-147*
CSc1ccc(-c2nnn(Cc3ccc(Br)cc3)n2)cc1,-74*
CC(=O)c1sc(NC(=O)c2ccc(F)cc2)nc1-c1ccccc1,-95*
Cc1ccc2ccc3ccc(C)nc3c2n1,72
SMILES,aSyn UTR act
COc1ccc(/C=C/c2nnc(NC(C)=O)s2)cc1,-117*
COc1cc(SC)ccc1C(=O)Nc1ccc2c(c1)CCC2,-119*
Cc1cc(/C=C2/C(=O)N(C)C(=S)N2C)ccc1N1CCCC1,-212*
Cc1ccc(NC(=O)c2c(O)c3ccccc3n(C)c2=O)nc1,-98*
O=C(Nc1ccc2c(c1)OCCO2)NC1(C(F)(F)F)Oc2ccccc2O1,62
O=C(NC(=S)NNC(=O)c1cnccn1)c1ccc(Cl)cc1,61
CC(C)(C)C(=O)O/N=C(\N)COc1cccc(Cl)c1,-125*
Cc1cccc(Nc2ccc(NCc3ccccc3)nn2)c1,-110*
COc1ccc(N2C(=O)c3ccccc3NC23CCCCC3)cc1,-76*
Cc1noc(C(=O)Nc2ccc(F)c(Cl)c2)c1Cl,-70*
CC(C)C[C@@H](CSc1ccc(Br)cc1)N1CCN(CC(C)C)CCC1=O,-148*

# Assay outcomes from PubChem.
